# Assay outcomes deposited in PubChem by National Center for Advancing Translational Sciences (NCATS).
# In the library only some 6.9% were active in any assay of this set; here they are far more common.
# BAZ2B inh: blocks human BAZ2B; Q9UIF8; AlphaScreen BAZ2B-H3K14Ac peptide displacement; Potency, µM (highest dose often 114 µM), most hits filed as inhibitors; 4.4% of 360,000 active; also: nearly all actives have a fitted effect of over 60% in size
#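 AlphaScreen luminescence quantifies BAZ2B engagement of H3K14Ac peptide; the protein and biotinylated peptide are both at 50 nM final, buffer PBS pH 7.4 with 0.01% Tween-20, all steps at room temperature.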
# HP1b chromo inh: inhibitors of HP1-beta chromodomain binding to methylated histone tails; P83916; AlphaScreen HP1-beta / biotin-H3K9me3 peptide binding; Potency, µM (highest dose often 114 µM), usual class: inhibitors; 0.56% of 390,000 active; AID 540317; also: nearly all actives have a fitted effect of over 70% in size
#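 AlphaScreen: HP1-beta (50 nM) preformed 30 min with biotin-H3(1-18)K9me3 peptide (50 nM) in PBS pH 7.4, 0.01% Tween-20. Compound added for 30 min at RT, then streptavidin donor/nickel chelate acceptor beads (10 ug/mL) for 30 min.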
# L3MBTL1 inh: inhibitors of human L3MBTL1 | AlphaScreen L3MBTL1–H3K9me1 peptide binding | Potency, µM (doses to about 57.1 µM), usual class: inhibitors | 0.66% of 230,000 active | AID 485360; also: nearly all actives have a fitted effect of over 60% in size
# Target sequence (Q9Y468 whole entry, looked up): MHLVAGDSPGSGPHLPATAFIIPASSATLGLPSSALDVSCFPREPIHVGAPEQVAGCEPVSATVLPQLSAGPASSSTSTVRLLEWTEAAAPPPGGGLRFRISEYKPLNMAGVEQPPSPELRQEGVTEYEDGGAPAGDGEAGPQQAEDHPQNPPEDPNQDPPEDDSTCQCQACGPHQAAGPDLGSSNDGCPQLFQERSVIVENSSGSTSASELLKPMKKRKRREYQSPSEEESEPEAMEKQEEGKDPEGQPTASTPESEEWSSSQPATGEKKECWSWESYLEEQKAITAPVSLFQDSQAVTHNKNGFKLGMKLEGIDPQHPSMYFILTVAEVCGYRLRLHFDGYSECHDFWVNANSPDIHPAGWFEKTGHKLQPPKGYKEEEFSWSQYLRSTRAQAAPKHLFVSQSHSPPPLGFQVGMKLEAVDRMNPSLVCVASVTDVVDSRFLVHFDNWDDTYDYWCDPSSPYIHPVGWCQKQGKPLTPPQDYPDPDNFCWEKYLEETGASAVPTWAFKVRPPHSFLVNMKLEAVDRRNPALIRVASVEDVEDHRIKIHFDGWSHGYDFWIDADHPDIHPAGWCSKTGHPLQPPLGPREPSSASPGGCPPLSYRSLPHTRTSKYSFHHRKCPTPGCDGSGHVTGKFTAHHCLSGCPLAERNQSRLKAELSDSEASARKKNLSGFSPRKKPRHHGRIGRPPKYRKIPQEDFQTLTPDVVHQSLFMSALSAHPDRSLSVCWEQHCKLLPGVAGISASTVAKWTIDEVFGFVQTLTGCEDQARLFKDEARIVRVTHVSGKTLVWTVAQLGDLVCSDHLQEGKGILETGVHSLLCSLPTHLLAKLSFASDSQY
#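 L3MBTL1 (50 nM) pre-complexed 30 min with biotinylated H3(1-15)K9me1 peptide (75 nM), then compounds added for 30 min at room temperature; AlphaScreen streptavidin donor/nickel chelate acceptor beads (10 ug/mL final) read after 30 min dark incubation.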
# PLK1 PBD inh: blocks phosphopeptide binding to human PLK1 polo-box domain; Plk1 PBD binding of FITC phosphopeptide, fluorescence polarization; Potency, µM, hits mostly inhibitors; 2.8% of 360,000 active; AID 720504; also: series mostly up to about 57 µM; nearly all actives have a fitted effect of over 65% in size
# JMJD2A Tudor: inhibitors of human JMJD2A Tudor domain | O75164 | AlphaScreen JMJD2A-Tudor / H3K4me3 peptide binding | Potency, µM (highest dose often 114 µM), actives largely listed as inhibitors | 4.4% of 390,000 active; also: nearly all actives have a fitted effect of over 50% in size
# VDR inh: vitamin D3 receptor (human) inhibition; AID 504847; Potency, µM, hits mostly inhibitors; P11473; VDR-SRC2-3 peptide fluorescence polarization, 2 h; 0.93% of 400,000 active
#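 VDR–SRC2-3 interaction, FP format. Cmpds 23 nl via pintool, brief spin, 2 h ambient incubation.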
# TbPYK confirm: confirmation of Trypanosoma brucei pyruvate kinase inhibitors | Potency, µM (titrated, usually from 76.9 µM), usual class: inhibitors | recombinant TbPYK, Kinase-Glo ATP luminescence | shares compounds with PLK1 PBD inh | 67% of 890 active; also: nearly all actives have a fitted effect of over 70% in size
# TbPYK ADP-Glo: inhibits T. brucei pyruvate kinase in orthogonal ADP-Glo assay | 62% of 890 active | recombinant TbPYK, ADP-Glo luminescence, 60 min | shares compounds with PLK1 PBD inh | Potency, µM (doses to about 76.9 µM), usual class: inhibitors | AID 720584; also: nearly all actives have a fitted effect of over 75% in size
# Hits are given with their value; i = inactive; ? = inconclusive; nt = no result given; [ ] = another dose, or the depositor's remark. Calls follow the shape of the dose curve; as a rule, active = well fitted curve in the direction sought with a large enough effect; inconclusive = small, poorly fitted or top-dose-only effect, or another doubt; inactive = no such curve, though single readings can be large; an effect the other way counts as inactive or inconclusive.
SMILES,BAZ2B inh,HP1b chromo inh,L3MBTL1 inh,PLK1 PBD inh,JMJD2A Tudor,VDR inh,TbPYK confirm,TbPYK ADP-Glo
O=[N+]([O-])c1cnc(Sc2ccncn2)c([N+](=O)[O-])c1,nt,nt,nt,1.19µM,nt,nt,i,?
CC(=O)Nc1ccc(-c2nnc3n(Cc4ccc(C)cc4)c(=O)c4ccccc4n23)cc1,i,i,nt,nt,i,i,nt,nt
CCN(c1ccccc1)c1cc(C)nc2nc(C)nn12,i,i,i,i,i,i,nt,nt
Cc1cc(C)c(S(=O)(=O)/N=C2/C=C(Sc3ncn[nH]3)C(=O)c3ccccc32)cc1C,44.7µM,?,?,0.844µM,?,?,1.41µM,2.51µM
COc1cc(N=c2ssnc2Cl)cc(OC)c1OC,28.2µM,i,i,0.947µM,?,?,3.55µM,6.31µM
Cc1cccc(CS(=O)(=O)CC2Nc3ccc(C(=O)NCc4ccccc4Cl)cc3NC2=O)c1 (stereo not drawn),i,i,nt,nt,i,i,nt,nt
C[C@H](CO)N1C[C@H](C)[C@@H](CN(C)Cc2ccncc2)OCc2cnnn2CCCC1=O,nt,nt,nt,i,nt,nt,nt,nt
CCCCCSc1nc2c(cnn2-c2ccccc2)c(=O)[nH]1,i,i,i,i,i,i,nt,nt
CC(C)CC1CC(=O)OC1(C)C(=O)CSc1nc2ccccc2s1 (stereo not drawn),i,i,i,18.9µM,i[11.4 µM],i,?,?
COC(=O)/C=c1\sc2ncnn2c1=O,i,?,i,?,20µM,i,28.2µM,28.2µM
O=C(CN1CCCCC1)NNc1nc(-c2ccccc2)c2cc(Br)ccc2n1,?,i,i,i,i,i,nt,nt
COc1ccc(OC)c(NC2c3ccccc3C(=O)N2Cc2ccc3c(c2)OCO3)c1 (stereo not drawn),35.5µM,?,nt,i,44.7µM,i,?,35.5µM
CC(C)(C)NC(=O)Cn1cc(S(=O)(=O)Cc2ccccc2Cl)c2ccccc21,i,i,nt,nt,i,i,nt,nt
COc1ccc(N2C(=O)/C(=C/N(C)C)NC2=S)cc1,i,?,i,i,17.8µM,i,5.62µM,12.6µM
CC(C)(C)c1cc(C(=S)N2CCN(CCO)CC2)cc(C(C)(C)C)c1O,i,?,i[11.4 µM],9.47µM,?,39.8µM,3.55µM,7.94µM
COc1cccc(NC(=O)CCC2CCN(C(=O)c3cncs3)CC2)c1,i,i,nt,i,i,?,20µM,?
CN(C)CCN(Cc1ccco1)c1ccccn1,nt,i,nt,i,?,i,nt,nt
COc1ccc(-n2c(=S)[nH]c3sc4c(c3c2=O)CCN(C)C4)cc1,i,nt,nt,nt,nt,nt,nt,nt
C=CCc1ccccc1OCCSc1nc(-c2ccccc2F)nc2cc(=O)[nH]n12,?,i,nt,nt,?,i,nt,nt
C=C(C)CSC1=C(C#N)C(c2ccccc2Cl)CC(=O)N1 (stereo not drawn),i,?,i,13.4µM,?,?,5.01µM,8.91µM
Cc1cc(C)c(C)c(S(=O)(=O)N2CCN(CC(=O)c3c(N)n(Cc4ccccc4)c(=O)n(C)c3=O)CC2)c1C,?,i,i,i,i,i,nt,nt
O=C(O)CC(C(=O)O)N1C(=O)/C(=C/C=C/c2ccco2)SC1=S (stereo not drawn),5.01µM,3.55µM,1.12µM,2.38µM,3.55µM,i,?,?
Cc1nc2c(nc1C)C(=O)c1ccccc1C2=O,nt,i,nt,i,i,i,nt,nt
O=C(Nc1ccc(Cl)cc1)C(Cl)C(=O)c1ccccc1 (stereo not drawn),i,i,nt,0.597µM,i,17.8µM,7.94µM,14.1µM
CCOC(=O)c1ccc(/[N+]([O-])=C/c2ccccc2)cc1,?,?,i,21.2µM,31.6µM,?,i,i
SMILES,BAZ2B inh,HP1b chromo inh,L3MBTL1 inh,PLK1 PBD inh,JMJD2A Tudor,VDR inh,TbPYK confirm,TbPYK ADP-Glo
O=C(NCCc1ccc(O)c(O)c1)C1COc2ccccc2O1 (stereo not drawn),i,35.5µM,nt,i,17.8µM,i,17.8µM,17.8µM
COc1ccc(C(=O)Cc2cc(OC)c(OC)cc2[N+](=O)[O-])c(OC)c1,i,i,i,i,i,i,nt,nt
NS(=O)(=O)c1ccc(N=Nc2c[nH]c(=O)c(O)c2)cc1,7.94µM,50.1µM,?,?,7.08µM,?,?,i
COC(=O)c1ccc(C2Nc3ccc(/C(C)=N/NC(=O)C(OC)c4ccccc4)cc3C3C=CCC32)cc1 (stereo not drawn),56.2µM,i,i,i,79.4µM,i,?,?
Cc1nonc1C(=O)N/N=C/c1ccc(O)c(O)c1,i,i,i,i,7.08µM,i,?,i
CSc1cccc(NC(=S)N(CCCN2CCCC2)Cc2cccs2)c1,?,i,nt,i,?,i,nt,nt
Cc1nnc(N2CCN(c3ccccc3)CC2)[nH]c1=O,i,i,nt,2.99µM,?,i,i,i
CCOC(=O)c1ccc(CN(Cc2ccc(F)cc2)S(=O)(=O)c2ccc(F)cc2)cc1,i,i,nt,nt,i,i,nt,nt
Clc1ccc(N=c2ssnc2Cl)cc1,39.8µM,?,i,1.89µM,50.1µM,25.1µM,7.94µM,10µM
CCOc1cc(/C=N/N=C2/NC(=O)C(CC(=O)O)S2)ccc1OCc1ccc(Cl)cc1 (stereo not drawn),56.2µM,i,?,?,50.1µM,i,15.8µM,31.6µM
CCOC(=O)N1CCN(C(=O)c2ccc3[nH]c(C)c(C)c3c2)CC1,nt,i,i,i,i,i,nt,nt
CCOc1ccc(OCC)c(NC(=O)c2cc(CN3CCOCC3)on2)c1,i,?,nt,nt,i,i,nt,nt
Cc1nc2ccccc2n1Cc1ccc(Br)cc1,nt,i,nt,i,i,i,nt,nt
O=C(/C=C/c1ccccc1)N1CCOCC1,i,i,nt,i,i,i,nt,nt
Cc1ccc(/C=C2/NC(=O)N(Cc3ccccc3)C2=O)o1,i,i,i,i,?,89.1µM,15.8µM,31.6µM
NCCCC[C@@H]1NC(=O)c2cc([N+](=O)[O-])cc(I)c2SC[C@@H](C(N)=O)NC(=O)[C@H](Cc2ccc(O)cc2)NC1=O,?,i,i,?,?,i,nt,nt
N#Cc1ccc(N=c2ssnc2Cl)cc1,35.5µM,7.08µM,i,1.34µM,22.4µM,14.1µM,7.08µM,7.94µM
Fc1ccc(N=c2ssnc2Cl)c(F)c1,50.1µM,5.62µM,i,1.68µM,22.4µM,35.5µM,28.2µM,31.6µM
CC(=O)Nc1ccc(CN(C)c2c(C)nc3ccc(C(=O)N4CCN(C(=O)c5ccco5)CC4)cn23)cc1,nt,nt,nt,i,nt,nt,nt,nt
Cc1cc(C)cc(N2CC(c3nc(-c4ccccc4C)no3)CC2=O)c1 (stereo not drawn),i,i,nt,nt,i,i,nt,nt
CCCC[C@H]1CCCO[C@@](C(=O)NCc2ccc(C)o2)(C(F)(F)F)C1,nt,i,nt,nt,i,?,nt,nt
